Experimental data published in PubChem BioAssay AID720582 (The Scripps Research Institute Molecular Screening Center, 2013).
Several values for one entry are separate records, joined by “and”; a condition that tells them apart may be missing. Equal values may be shown once. Hit rate of the full screen: of about 370,000 compounds, about 2,300 (0.62%) were called active. The sample holds actives, similar compounds and a random draw of the others, so the mix is not that of the screen.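 Rule for the calls: active = inhibition above a per-campaign cutoff equal to the mean of compounds falling between control-based bounds plus 3 SD (cut at about 20% in these data); inactive = the rest.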 The source holds several records for some structures; these can differ, active in one and inactive in another.

These compounds were tested against Disintegrin and metalloproteinase domain-containing protein 10 (Homo sapiens) (UniProt O14672) (assay: human ADAM10 inhibitors, primary screen, biochemical, QFRET, HTS (AID 720582;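 note: 0% = DMSO wells while the 100% control is not disclosed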)). Settings: recombinant ADAM10, EDANS/DABCYL FRET peptide cleavage, 3 h; at 7 µM; stronger effect = higher value.
Disintegrin and metalloproteinase domain-containing protein 10 (Homo sapiens), sequence (O14672 214-748 limits assumed): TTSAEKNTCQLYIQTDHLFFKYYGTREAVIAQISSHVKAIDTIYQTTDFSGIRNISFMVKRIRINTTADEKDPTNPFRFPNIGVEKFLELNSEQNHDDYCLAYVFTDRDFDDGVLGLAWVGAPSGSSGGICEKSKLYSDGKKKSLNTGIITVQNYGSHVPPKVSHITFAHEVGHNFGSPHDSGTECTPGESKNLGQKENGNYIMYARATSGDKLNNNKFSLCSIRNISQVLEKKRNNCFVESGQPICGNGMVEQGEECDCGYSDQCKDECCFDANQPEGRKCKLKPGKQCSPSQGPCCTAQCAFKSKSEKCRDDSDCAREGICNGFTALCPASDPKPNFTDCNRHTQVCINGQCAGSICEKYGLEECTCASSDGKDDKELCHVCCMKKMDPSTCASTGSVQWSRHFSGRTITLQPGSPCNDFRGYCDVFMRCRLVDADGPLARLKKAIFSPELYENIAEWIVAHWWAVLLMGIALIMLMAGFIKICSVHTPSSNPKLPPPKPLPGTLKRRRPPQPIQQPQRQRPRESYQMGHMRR

Structure (SMILES) | inhibition
COc1cccc(Cn2cc(COC(=O)Nc3ccc(F)cc3)nn2)c1 | 3.55% (inactive)
O=S(=O)(c1ccc(Br)cc1)c1nc(-c2ccccc2)oc1NCc1cccnc1 | 4.12% (inactive)
CC(C)N1CCCCC(NC(=O)C(C)(C)C)C1=O (centres undefined) | -0.89% (inactive)
Cc1cc(C)cc(NC(=O)N2CCC(N(C)CCC(C)C)CC2)c1 | 3.06% (inactive)
C=C(C)C#CC(Cc1ccccc1)N(CC1CC1)/C(N)=N/C(=O)OCc1ccccc1 (centres undefined) | -71.4% (inactive)
O=[N+]([O-])c1cccc(S(=O)(=O)N2CCCCCC2)c1 | -4.84% (inactive)
Cc1ccc(C)c(NC(=O)c2ccc(OC(=O)c3ccco3)cc2)c1 | 0.79% (inactive)
O=S1(=O)c2ccc(N3CCN(Cc4ccccc4F)CC3)cc2Oc2ccccc2CN1Cc1cn(Cc2ccc(Cl)cc2)nn1 | 7.21% (inactive)
CC(C)N1CCCCC(NC(=O)c2ccc3ccccc3c2)C1=O (centres undefined) | -1.93% (inactive)
CCOc1ccc(N2C(=O)CC(N(CCc3ccc(OC)c(OC)c3)C(=S)Nc3ccccc3)C2=O)cc1 (centres undefined) | 23.9% (active) and 6.83% (inactive)
COc1cc(NC(=O)c2cc(-c3ccc(F)cc3OC(C)C)n[nH]2)cc(OC)c1OC | 9.02% (inactive)
N#C/C(=C\c1cccnc1)C(=O)Nc1ccc(SC(F)F)cc1 | 9.34% (inactive)
C=CCn1c(N)cc(=O)nc1SCC(=O)Nc1cccc2ccccc12 | -27% (inactive)
Cc1[nH]c2ccccc2c1C(=O)CN1CC(C)CC(C)C1 (centres undefined) | -6.1% (inactive)
CCOC(=O)[C@]12CCCC=C1N(CCCOC)C(=O)[C@@H]2CC(=O)N1CCOCC1 | -0.44% (inactive)
Cc1ccc(Cn2cc(CN3[C@@H](CC(C)C)COc4ccc(Cl)cc4S3(=O)=O)nn2)cc1 | 2.6% (inactive)
Cc1cccc(OCCNC(=S)NC(=O)c2cccnc2)c1 | 2.33% (inactive)
COc1cccc(CNC(=O)CCC2CCCN(Cc3ccc(OC(F)F)cc3)C2)c1 (centres undefined) | -2.49% (inactive)
Cc1cc(Nc2ccccc2)n(C(=O)c2ccc(N)cc2)n1 | 21.3% (active)
O=C(NCC1CC1)c1onc(CSc2ccccc2)c1C(=O)NCC1CC1 | 4.44% (inactive)
COC(=O)C1CN(CCc2ccccc2)CCS(=O)(=O)N1Cc1cccc(Cl)c1 (centres undefined) | 2.53% (inactive)
COc1cc(/C=C/c2ccc(/C=C/c3cc(OC)c(OC)c(OC)c3)cc2)cc(OC)c1OC | -373% (inactive)
COc1cc(C2C(C(=O)c3ccco3)=C(O)C(=O)N2c2cc(C)on2)ccc1OCc1ccccc1 (centres undefined) | -2.12% (inactive)
C#CCN(C[C@H]1[C@H](OC(=O)NC2CCCC2)[C@H](OC(=O)NC2CCCC2)C[C@H]2C(=O)N(c3ccccc3)C(=O)[C@@H]12)S(=O)(=O)c1ccc(C)cc1 | 29.4% (active)
CC1Cc2ccccc2N1C(=O)CSc1nc2ccccc2o1 (centres undefined) | 3.31% (inactive)
Cn1nc(C(F)(F)F)c(C(=O)Nc2cccc(C(F)(F)F)c2)c1SCc1ccc(Cl)cc1 | 43.5% (active)
O=C(CSc1nc2ccccc2s1)N=Nc1c(O)[nH]c2ccccc12 | 7.8% (inactive)

Structure (SMILES) | inhibition
COC(=O)[C@]12C[C@H](CC(=O)N3CCOCC3)C(=O)N(Cc3ccc(Cl)cc3Cl)C1=C[C@H](COCc1ccccc1)O[C@@H]2C | 0.45% (inactive)
Cc1cccc(CCNS(=O)(=O)c2ccc(S(=O)(=O)NC3CCCC3)cc2)c1 | 27.1% (active)
CCOc1ccc(-n2c(SCC(=O)Nc3cc(C)c(NC(=O)c4ccccc4)cc3OC)nnc2-c2cccc(Cl)c2)cc1 | 8.65% (inactive)
CC[C@@]12C(=O)N(c3ccccc3)C(=O)N1[C@H](c1ccc(Br)cc1)[C@@H]1C(=O)N(C(C)(C)C)C(=O)[C@@H]12 | 15.3% (inactive)
Cc1nc(CNc2ncnc3ccc(-c4ccc5c(c4)OCO5)cc23)cs1 | -136% (inactive)
CCC(C(=O)Nc1ccc(C(C)C)cc1)c1ccccc1 (centres undefined) | 5.96% (inactive)
O=C(Nc1ccc(Cl)c(Cl)c1)N1CC=C(c2ccccc2)CC1 | -19.8% (inactive)
Cc1ccc(-n2c(SCC(=O)Nc3ccc(S(=O)(=O)Nc4nccs4)cc3)nnc2-c2ccncc2)cc1 | -1.24% (inactive)
S=c1[nH]cc(-c2ccc(Cl)cc2)n1-c1ccccc1 | 22.5% (active)
CCn1c(=O)n2n(c1=O)[C@@]1(C=C3CCCC[C@H]32)N=C(NC(=O)c2ccccc2)N(Cc2ccccc2)[C@H]1Cc1ccccc1 | 9.57% (inactive)
NC(c1csc(NC(=O)Nc2ccccc2Oc2ccccc2)n1)c1ccccc1Cl (centres undefined) | -3.13% (inactive)
C=C(C)COc1ccc(-c2n[nH]c(C)c2-c2ccccc2)c(O)c1 | 23.7% (active)
COC(=O)[C@H](C(C)C)N(CCCc1cn(Cc2ccccc2)nn1)S(=O)(=O)c1ccc(F)cc1Br | 2.42% (inactive)
CCOc1ccccc1NC(=O)c1cc(S(=O)(=O)N2CCC3(CC2)OCCO3)ccc1F | -1.65% (inactive)
C=CCOC/C=C/C#CCN(CC=C)Cc1ccc(OC)cc1OC | -0.01% (inactive)
Cc1ccc(S(=O)(=O)N(CC(=O)Nc2cccnc2)c2ccc(Br)cc2)cc1 | 20.1% (active)
COc1ccc(NC(=O)COC(=O)CNC(=O)C2CCCCC2)cc1 | -0.81% (inactive)
Cc1ccc(N(CC(=O)Nc2cc(C)cc(C)c2)S(=O)(=O)c2cccc3nonc23)cc1 | 14.3% (inactive)
COc1ccc(OCC(=O)OCC(=O)Nc2ccc(S(=O)(=O)N3CCCCC3)cc2)cc1 | -5.59% (inactive)
CN(C)S(=O)(=O)c1cccc(NC(=O)COC(=O)C2(c3ccccc3F)CCCC2)c1 | 27.6% (active)
C[C@@H]1COc2cccc(N3CCCC3)c2S(=O)(=O)N1C | -13.8% (inactive)
O=C(CSc1nnc(-c2ccccn2)n1-c1ccc(Cl)cc1)Nc1ccccc1-c1ccccc1 | 1.01% (inactive)
O=C(OC12CCCN(C1)/C(=C/c1ccccc1)C2)c1ccco1 (centres undefined) | 8.44% (inactive)
CCOc1ccc(Oc2c(Cl)cnn(-c3ccc(C)cc3)c2=O)cc1 | 0.21% (inactive)
C=CCN1C(=O)[C@H](CC(=O)NCCCN2CCCC2=O)[C@@]2(C(=O)OCC)CCCC=C12 | -5.84% (inactive)
CC1=C(C(=O)N2CCOCC2)CC(CC(=O)NCc2cccs2)C(=O)N1CCCN1CCCC1=O (centres undefined) | -13.7% (inactive)
CCCCc1c(-c2ccc(Cl)cc2)ncn1CCc1ccccc1OC | -7.93% (inactive)
